“And” between values parts separate entries of the source, which are not always exact repeats. Identical values can stand only once. Records with an inconclusive call do not appear. A number with no mark means an inactive call. The source made the active and inactive calls. Unless noted, calls come from the whole dose curve; as a rule, active = well fitted curve in the direction sought with a large enough effect; inconclusive = small, poorly fitted or top-dose-only effect, or another doubt; inactive = no such curve, though single readings can be large; an effect the other way counts as inactive or inconclusive.

The target in experiment [1] is Cellular tumor antigen p53 (Homo sapiens) (UniProt P04637). Nature of the experiment: Primary qHTS for small molecule compounds that upregulate eGFP-tagged delta133p53alpha (in N-terminal) cells. (AID 2060322).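 For activation: cells pre-induced with doxycycline then dosed without doxycycline; series mostly up to about 56 µM; 0% = DMSO vehicle and 100% = reference activator.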 Note: nearly all actives have a fitted effect of over 75% in size. Note: potency is the fitted concentration of half-maximal effect. As to conditions: NCI-H358 eGFP-delta133p53alpha fluorescence, 24 h; activation: active compounds read high. The method, boiled down:
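NCI-H358 cells pre-induced 24 h with 10 ng/ml doxycycline for eGFP-delta133p53alpha, plated dox-free and exposed 24 h at 37C to titrated compounds. Fixed, Hoechst-stained; gated GFP peak intensity by laser scanning cytometry, normalized to DMSO (0%) and 57.5 uM 5-azacytidine (100%).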

The target of experiment [2] is Aldehyde dehydrogenase, mitochondrial (Homo sapiens) (UniProt P05091). Nature of the experiment: qHTS for Inhibitors of the Aldehyde Dehydrogenase Family (ALDH2) Validation screens (AID 2061302; active = well fitted inhibition curve with a large enough effect; title and protocol of this record describe different tests;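 note: plate controls were DMSO vehicle for no effect and maximal DPI positive control response for full effect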).
For experiment [3], the target named is Retinaldehyde dehydrogenase 3 (Homo sapiens) (UniProt P47895). The experiment can be described thus: qHTS for Inhibitors of the Aldehyde Dehydrogenase Family (ALDH1A3) Validation screen (AID 2061312). For activity change, negative = inhibition: % is set by controls: 0 for no effect and ±100 for the full control effect. Note: nearly all actives have a fitted effect of over 45% in size. Note: potency is the fitted concentration of half-maximal effect.
Experiment [4] is described as follows: BET inhibitor-based combinations targeting novel dependencies in MECOM-rearranged (r) AML: SET-2 cell line (AID 2202231).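 For viability: plate controls were DMSO treated cells for no effect and wells without cells for full effect.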 Note: nearly all actives have a fitted effect of over 35% in size. Note: potency is the fitted concentration of half-maximal effect. As to conditions: SET-2 AML cells viability, CellTiter-Glo luminescence, 48 h; viability: active compounds read low, concentration not given here. The method, boiled down: (§1)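 Each compound was tested at eleven concentrations on cells seeded at 500/well. After two days' incubation, ATP-based luminescence reported viability; responses relative to DMSO and blank wells yielded AUC and cell-line-centred Z-AUC.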

Experiment [5] in a line: BET inhibitor-based combinations targeting novel dependencies in MECOM-rearranged (r) AML: MV-4-11 cell line (AID 2202233). Note: nearly all actives have a fitted effect of over 45% in size. Note: potency is the fitted concentration of half-maximal effect. The procedure, abridged:
(§2)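 First, 500 cells per well were seeded; next, drugs were pinned as 11-point doses; then plates sat 48 hr in the incubator; finally CellTiter-Glo was added and luminescence read, with AUC and Z-AUC computed.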

Experiment [6] in a line: BET inhibitor-based combinations targeting novel dependencies in MECOM-rearranged (r) AML: HNT-34 cell line (AID 2202234).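 Note: plate controls were vehicle wells for no effect and cell-free wells for full effect; nearly all actives have a fitted effect of over 35% in size.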 The method, boiled down:
as §2

The nature of experiment [7]: BET inhibitor-based combinations targeting novel dependencies in MECOM-rearranged (r) AML: UCSD-AML1 cell line (AID 2202235).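 Note: series mostly up to about 46 µM; plate controls were DMSO vehicle wells for no effect and blank wells for full effect; nearly all actives have a fitted effect of over 40% in size.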 The method, boiled down: as §2
A short description of experiment [8]: BET inhibitor-based combinations targeting novel dependencies in MECOM-rearranged (r) AML: AML-191 cell line (AID 2202236;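 note: plate controls were vehicle wells for no effect and wells without cells for full effect; nearly all actives have a fitted effect of over 35% in size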). The method, boiled down:
as §1

Experiment [9] in a line: BET inhibitor-based combinations targeting novel dependencies in MECOM-rearranged (r) AML: AML-194 cell line (AID 2202237;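 note: plate controls were vehicle wells for no effect and wells without cells for full effect; nearly all actives have a fitted effect of over 40% in size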). The method, boiled down:
as §1

Experiment [10] has as its target Aldehyde dehydrogenase, mitochondrial (Homo sapiens) (UniProt P05091). The experiment can be described thus: qHTS for Inhibitors of the Aldehyde Dehydrogenase Family (ALDH2) Confirmatory screens (AID 2061303; active = well fitted inhibition curve with a large enough effect; title and protocol of this record describe different tests; note: nearly all actives have a fitted effect of over 45% in size; note: potency is the fitted concentration of half-maximal effect; for activity change, negative = inhibition: % is set by controls: 0 for no effect and ±100 for the full control effect).
A short description of experiment [11]: qHTS for Inhibitors of the Aldehyde Dehydrogenase Family (ALDH1A2, ALDH1A3, ALDH2, ALDH3A1) (AID 2061307). For Potency: test system not described further here; potency is the fitted concentration of half-maximal effect. For activity change, negative = inhibition: % is set by controls: 0 for no effect and ±100 for the full control effect. Note: nearly all actives have a fitted effect of over 50% in size.
In experiment [12] the target is Aldehyde dehydrogenase, mitochondrial (Homo sapiens) (UniProt P05091). The experiment can be described thus: qHTS for Inhibitors of the Aldehyde Dehydrogenase Family (ALDH2) Primary screen (AID 2061308).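 For activity change, negative = inhibition: plate controls were vehicle for no effect and reference inhibitor for full effect.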 Note: nearly all actives have a fitted effect of over 55% in size. Note: potency is the fitted concentration of half-maximal effect.
In experiment [13] the target is Retinaldehyde dehydrogenase 3 (Homo sapiens) (UniProt P47895). The experiment can be described thus: qHTS for Inhibitors of the Aldehyde Dehydrogenase Family (ALDH1A3) Confirmatory screens (AID 2061311). For activity change, negative = inhibition: % is set by controls: 0 for no effect and ±100 for the full control effect. Note: nearly all actives have a fitted effect of over 60% in size. Note: potency is the fitted concentration of half-maximal effect.
Experiment [14] concerns the target Retinal dehydrogenase 2 (Homo sapiens) (UniProt O94788). Nature of the experiment: qHTS for Inhibitors of the Aldehyde Dehydrogenase Family (ALDH1A2) Confirmation screens (AID 2061314). Note: nearly all actives have a fitted effect of over 65% in size. Note: potency is the fitted concentration of half-maximal effect.
Experiment [15] addresses Aldehyde dehydrogenase 1A1 (Homo sapiens) (UniProt P00352). The experiment can be described thus: qHTS for Inhibitors of the Aldehyde Dehydrogenase Family (ALDH1A1) Confirmatory screens (AID 2061316). Note: nearly all actives have a fitted effect of over 65% in size. Note: potency is the fitted concentration of half-maximal effect.
Experiment [16] has as its target Retinaldehyde dehydrogenase 3 (Homo sapiens) (UniProt P47895). The experiment can be described thus: qHTS for Inhibitors of the Aldehyde Dehydrogenase Family (ALDH1A3) Primary screen (AID 2061315).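 For activity change, negative = inhibition: plate controls were DMSO vehicle for no effect and reference inhibitor for full effect.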 Note: potency is the fitted concentration of half-maximal effect.
The nature of experiment [17]: BET inhibitor-based combinations targeting novel dependencies in MECOM-rearranged (r) AML: OCI-AML3 cell line (AID 2202232). Note: nearly all actives have a fitted effect of over 35% in size. Note: potency is the fitted concentration of half-maximal effect. The settings on record: Potency: OCI-AML3 viability. The method, boiled down: as §1

Chain of Cellular tumor antigen p53 (Homo sapiens) (P04637 whole entry, looked up): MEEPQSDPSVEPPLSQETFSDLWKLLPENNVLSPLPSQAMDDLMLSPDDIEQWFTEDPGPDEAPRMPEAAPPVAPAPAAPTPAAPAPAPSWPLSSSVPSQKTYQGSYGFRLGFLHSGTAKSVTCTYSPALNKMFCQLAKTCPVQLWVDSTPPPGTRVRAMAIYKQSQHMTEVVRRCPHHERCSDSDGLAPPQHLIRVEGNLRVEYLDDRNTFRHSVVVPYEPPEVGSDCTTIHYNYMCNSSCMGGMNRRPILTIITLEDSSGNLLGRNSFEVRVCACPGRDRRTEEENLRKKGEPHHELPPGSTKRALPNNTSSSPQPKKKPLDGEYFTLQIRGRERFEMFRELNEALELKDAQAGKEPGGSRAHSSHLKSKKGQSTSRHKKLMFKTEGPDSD

As to `c1ccc([C@H]2CN3CCSC3=N2)cc1`, the activation in experiment [1] was 15.3% and -0.374%. For the same compound, the Potency result in experiment [2], in [3], in experiment [5], in experiment [6], in [7] and in experiment [8] was “inactive” throughout. Also, the Potency entry in experiment [9] was “inactive”. For the same compound, in experiment [4], the viability was 112%.
As for `CCCCOC(=O)NS(=O)(=O)c1sc(CC(C)C)cc1-c1ccc(Cn2c(CC)nc3c(C)cc(C)nc32)cc1`, the activation in [1] is -46.4%. For the same compound, the Potency result in experiment [2] and in experiment [3] was “inactive” each time.
In the case of `COc1cc(O)c2c(c1)C1OC1C[C@H](O)[C@H](O)C(=O)/C=C\C[C@H](C)OC2=O` (some centres not stated), the Potency in experiment [1] was 21.3 µM (active). Moreover, the Potency result in experiment [10], in experiment [11], in experiment [12], in experiment [13] and in experiment [3] was “inactive” throughout.
As for `NC(CO)C(=O)NNCc1ccc(O)c(O)c1O` (configuration not stated), the activation in experiment [1] is -10.9% and -15.4% and 9.06%. Moreover, the Potency result in [2], in [5], in experiment [7] and in experiment [9] was “inactive” throughout.
Consider `CN(C)CCCN1c2ccccc2CCc2ccc(Cl)cc21`, for which the activation in [1] is 5.09% and -16.2%. Moreover, the Potency entry in [2], in experiment [3], in experiment [7] and in experiment [9] was “inactive” in each case.
For the compound `NC(=O)c1cn(Cc2c(F)cccc2F)nn1`, in [1], the activation is -12.6% and -6.02%. Besides, the Potency entry in experiment [2] and in experiment [3] was “inactive” each time.
Take `Cc1ccc(S(=O)(=O)c2ccc([N+](=O)[O-])o2)cc1`: the Potency is 8.49 µM (active) in experiment [1]; 1.59 µM (active) in experiment [10]; 0.708 µM (active) in experiment [11]; 0.562 µM (active) in experiment [12]; 11.2 µM (active) in experiment [13]; 1.41 µM (active) in [3]. Moreover, the figures for the Potency in experiment [14] and in experiment [15] were 3.98 µM (active) and 0.504 µM (active), respectively.
For the compound `CCN(CC)CCOCCOC(=O)C(CC)(CC)c1ccccc1`, the activation in experiment [1] was -4.3%. Further, the Potency result in experiment [10], in experiment [11], in [12], in experiment [3], in experiment [14] and in [16] was “inactive” in each case. Further, the Potency entry in experiment [15] was “inactive”. For the same compound, the activity change, negative = inhibition in [13] was -17.9% [at 0.022 µM].
`OC[C@H]1O[C@@H](n2cnc3c2NC=NC[C@H]3O)C[C@@H]1O`: in [1], the activation is -7.16%. Moreover, the Potency result in [10], in experiment [11], in experiment [12], in experiment [13], in [3] and in experiment [14] was “inactive” throughout. In addition, the Potency entry in experiment [16], in experiment [15], in experiment [17], in [5], in experiment [6] and in experiment [7] was “inactive” in each case. Also, the Potency result in experiment [8] and in experiment [9] was “inactive” in each case. Further, the viability in [4] is 108%.
As to `CC(C)(C)c1ccc(C(=O)CCCN2CCC(OC(c3ccccc3)c3ccccc3)CC2)cc1`, in experiment [1], the activation was -44.6%. Moreover, the Potency result in [2] and in [3] was “inactive” throughout.
With `O=c1c(O)c(-c2ccc(O)c(O)c2)oc2cc(O)cc(O)c12`, the activation in experiment [1] is -2.54% and -9.6% and 3.95%. Moreover, the Potency entry in [2], in experiment [17], in experiment [5], in experiment [6], in experiment [7] and in experiment [8] was “inactive” each time. Moreover, in experiment [4], the viability is 113%.
Turning to `CC(C)NCC(O)COc1ccc(CCOCC2CC2)cc1` (configuration not stated), the activation in experiment [1] was -6.83% and 29.3% and -23.2%. The Potency entry in experiment [2], in [3], in experiment [17], in [5], in experiment [6] and in experiment [7] was “inactive” in each case. For the same compound, the Potency result in experiment [8] and in experiment [9] was “inactive” throughout. Also, the viability in experiment [4] is 115%.
Consider `CCCNCC(O)COc1ccccc1C(=O)CCc1ccccc1` (configuration not stated), for which the activation in experiment [1] was 15% and -5.02% and 3.52%. For the same compound, the Potency result in [2] and in [3] was “inactive” throughout. Besides, the viability in experiment [4] is 84.2%.
As to `COc1ccc2[nH]cc(CCNC(C)=O)c2c1`, the activation in experiment [1] is 4.42% and -13.4% and -16.3%. In addition, the Potency result in [2], in experiment [3], in [5], in experiment [6], in [7] and in experiment [8] was “inactive” each time. Moreover, the Potency entry in [9] is “inactive”. Moreover, the viability in experiment [4] is 124%.
Take `CN1CCN(CCCN2c3ccccc3Sc3ccc(C(F)(F)F)cc32)CC1`: in [1], the activation was -19.8% and -3.33% and -47.4%. Besides, the Potency entry in experiment [2] and in [7] was “inactive” throughout. The Potency was 16.6 µM (active) in [4], 16.6 µM (active) in experiment [17] and 20.9 µM (active) in experiment [5].
With `NCCCCCCCCCCN`, in experiment [1], the activation is 28.3%. In addition, the Potency result in [2] and in experiment [3] was “inactive” each time.
As to `COc1ccc(CCC(=O)c2c(O)cc(O[C@@H]3O[C@H](CO)[C@@H](O)[C@H](O)[C@H]3O[C@@H]3O[C@@H](C)[C@H](O)[C@@H](O)[C@H]3O)cc2O)cc1O`, in [1], the activation is 8.33%. Further, the Potency entry in experiment [10], in experiment [11] and in experiment [12] was “inactive” each time.
`Clc1cccc(COc2cncc(N3CCNCC3)n2)c1`: the activation in experiment [1] was 14.8%. For the same compound, the Potency entry in experiment [10], in [11], in [12], in experiment [13], in experiment [14] and in experiment [16] was “inactive” throughout. Further, the Potency result in [15] was “inactive”.
Take `Cc1cn(C[C@H](N)C(=O)O)c(=O)n(Cc2ccsc2C(=O)O)c1=O`: the activation in [1] was 15.3%. For the same compound, the Potency result in experiment [10], in experiment [11], in experiment [12], in [13], in [16] and in experiment [15] was “inactive” throughout. For the same compound, in experiment [3], the Potency was 12.6 µM (active).
Turning to `COc1cc(CC2COC(c3ccc(OC4OC(CO)C(O)C(O)C4O)c(OC)c3)C2CO)ccc1O` (configuration not stated), the activation in [1] is -20.6%. Also, the Potency entry in [10], in experiment [11], in [12] and in [14] was “inactive” throughout. In addition, the Potency is 11 µM (active) in experiment [13] and 8.91 µM (active) in experiment [16].
Consider `COC(=O)N1CC2(CC2)C[C@H](C(=O)NO)[C@H]1C(=O)N1CCN(c2ccccc2)CC1`, for which, in [1], the activation is 12.6%. Further, the Potency entry in [10], in [11], in experiment [12], in experiment [13], in experiment [14] and in experiment [15] was “inactive” in each case. For the same compound, the Potency entry in experiment [17], in experiment [5], in [6], in [8] and in [9] was “inactive” each time. In experiment [4], the viability was 112%.

These data come from PubChem BioAssay (NCATS).
